Laboratory results taken from PubChem BioAssay (EPA / NIEHS).
Calls of active or inactive are those of the source. Rule for the calls: active = hit-call score of the fitted dose curve at least 0.9, where 1 is the maximum; inactive = score below 0.9.

How the values were obtained:
Conditions in all cases: mRNA level, 48 h; actives raise or lower the signal
[1] = read-out: Bcl-2 (BID) gene, BID (gene 637); test: LTEA_HepaRG_BID: Life Technologies and Expression Analysis (LTEA) Assay for Bcl-2 (BID) gene using HepaRG (AID 2283476)
How it was run: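 Gain or loss of BID expression is fitted relative to 0.5% DMSO vehicle. Human HepaRG liver cells received a 48 h chemical exposure over an eight-point concentration range.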

Caspase-3 (Homo sapiens) = Caspase-3 (Homo sapiens) (UniProt P42574); test: LTEA_HepaRG_CASP3: Life Technologies and Expression Analysis (LTEA) Assay for cysteine-aspartic acid protease (CASP3) using HepaRG (AID 2283477)
Caspase-3 (Homo sapiens), sequence (P42574 whole entry, looked up): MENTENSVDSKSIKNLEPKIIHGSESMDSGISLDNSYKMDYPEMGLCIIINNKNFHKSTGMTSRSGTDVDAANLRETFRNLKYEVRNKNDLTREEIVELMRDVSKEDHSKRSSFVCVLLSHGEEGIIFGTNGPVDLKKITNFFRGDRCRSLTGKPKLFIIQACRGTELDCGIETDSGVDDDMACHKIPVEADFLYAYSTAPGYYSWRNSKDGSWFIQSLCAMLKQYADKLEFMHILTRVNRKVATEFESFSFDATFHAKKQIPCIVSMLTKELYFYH
How it was run: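 Transcript-level assay: CASP3 mRNA in human HepaRG after 48 h treatment, eight half-log concentrations from 100 uM in 0.5% DMSO, quantified by qRT-PCR.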

[2] = read-out: Cytochrome P450 (CYP1A2), CYP1A2 (gene 1544); test: LTEA_HepaRG_CYP1A2: Life Technologies and Expression Analysis (LTEA) Assay for Cytochrome P450 (CYP1A2) using HepaRG (AID 2283479)
How it was run: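 In duplicate wells, HepaRG cultures maintained in 0.5% DMSO were treated 48 h across an 8-point, half-log series topping at 100 uM; phenobarbital (1 mM) served as induction control. Expression was read by qRT-PCR.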

[3] = read-out: cysteine-aspartic acid protease (CASP8), CASP8 (gene 841); test: LTEA_HepaRG_CASP8: Life Technologies and Expression Analysis (LTEA) Assay for cysteine-aspartic acid protease (CASP8) using HepaRG (AID 2283480)
How it was run: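 Differentiated HepaRG cells in serum-free induction medium, 48 h exposure, eight-point half-log series from 100 uM in 0.5% DMSO, duplicates. CASP8 mRNA by qRT-PCR, normalized to ACTB, GAPDH, POLR2A; bidirectional fit versus DMSO.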

[4] = read-out: Cytochrome P450 (CYP2B6), CYP2B6 (gene 1555); test: LTEA_HepaRG_CYP2B6: Life Technologies and Expression Analysis (LTEA) Assay for Cytochrome P450 (CYP2B6) using HepaRG (AID 2283481)
How it was run: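 Human HepaRG, 48 h dosing, 0.5% DMSO vehicle, top dose 100 uM. CYP2B6 transcript by qRT-PCR, housekeeping-normalized, bidirectional curve fit.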

[5] = read-out: Cytochrome P450 2C19 (Homo sapiens) (UniProt P33261); test: LTEA_HepaRG_CYP2C19: Life Technologies and Expression Analysis (LTEA) Assay for CYP2C19 using HepaRG (AID 2283482)
How it was run: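 Endpoint: CYP2C19 mRNA change, bidirectional fit vs 0.5% DMSO. Cells: HepaRG, 48 h exposure, eight-point series topping at 100 uM. Quantitation: qRT-PCR normalized to ACTB, GAPDH, POLR2A.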

CYP2C8 (gene 1558) = test: LTEA_HepaRG_CYP2C8: Life Technologies and Expression Analysis (LTEA) Assay for CYP2C8 using HepaRG (AID 2283483)
How it was run: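 Differentiated HepaRG cells in serum-free induction medium exposed 48 h in duplicate to 8 half-log concentrations from 100 uM in 0.5% DMSO. CYP2C8 mRNA by qRT-PCR normalized to ACTB, GAPDH, POLR2A; bidirectional fit versus DMSO.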

CYP2C9 (gene 1559) = test: LTEA_HepaRG_CYP2C9: Life Technologies and Expression Analysis (LTEA) Assay for CYP2C9 using HepaRG (AID 2283484)
How it was run: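 Differentiated human HepaRG cells in serum-free induction medium were exposed 48 h to chemicals in 8-point half-log series from 100 uM (0.5% DMSO), in duplicate. CYP2C9 mRNA was measured by qRT-PCR, normalized to ACTB/GAPDH/POLR2A, with bidirectional fitting versus DMSO.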

CYP2E1 (gene 1571) = test: LTEA_HepaRG_CYP2E1: Life Technologies and Expression Analysis (LTEA) Assay for CYP2E1 using HepaRG (AID 2283485)
How it was run: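 Differentiated HepaRG cells were treated in duplicate for 48 h with chemicals in 0.5% DMSO, from 100 uM downward in half-log dilutions. RNA was then analysed by qRT-PCR for CYP2E1 induction or loss.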

CYP4A11 (gene 1579) = test: LTEA_HepaRG_CYP4A11: Life Technologies and Expression Analysis (LTEA) Assay for CYP4A11 using HepaRG (AID 2283486)
How it was run: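 Human hepatic HepaRG cultures receive duplicate 48 h exposures across a concentration-response series topping at 100 uM. Expression changes in CYP4A11 are measured by qRT-PCR relative to DMSO controls.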

[6] = read-out: DNA damage-inducible transcript 3 (DDIT3), DDIT3 (gene 1649); test: LTEA_HepaRG_DDIT3: Life Technologies and Expression Analysis (LTEA) Assay for DNA damage-inducible transcript 3 (DDIT3) using HepaRG (AID 2283488)
How it was run: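 Changes in DDIT3 transcript, in either direction relative to 0.5% DMSO vehicle, were quantified by TaqMan qRT-PCR after 48 h chemical exposure of HepaRG cells at 8 concentrations, maximum 100 uM.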

[7] = read-out: Pro-epidermal growth factor (Homo sapiens) (UniProt P01133); test: LTEA_HepaRG_EGF: Life Technologies and Expression Analysis (LTEA) Assay for Epidermal growth factor (EGF) using HepaRG (AID 2283489)
How it was run: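 Concentration-response mRNA assay: HepaRG cells dosed 48 h (max 100 uM, 0.5% DMSO), EGF measured by qRT-PCR and normalized to ACTB/GAPDH/POLR2A.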

[8] = read-out: Early growth response protein 1 (EGR1) transcription factor, EGR1 (gene 1958); test: LTEA_HepaRG_EGR1: Life Technologies and Expression Analysis (LTEA) Assay for Early growth response protein 1 (EGR1) transcription factor using HepaRG (AID 2283490)
How it was run: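 Differentiated HepaRG cells in serum-free induction medium exposed 48 hours, duplicate, to 8 half-log concentrations up to 100 uM in 0.5% DMSO. EGR1 mRNA measured by TaqMan qRT-PCR, normalized to ACTB, GAPDH, POLR2A; bidirectional fit versus DMSO.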

[9] = read-out: Ezrin (EZR), EZR (gene 7430); test: LTEA_HepaRG_EZR: Life Technologies and Expression Analysis (LTEA) Assay for Ezrin (EZR) using HepaRG (AID 2283491)
How it was run: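 EZR transcript levels came from Fluidigm qRT-PCR and were normalized to three housekeeping genes after 48 h chemical exposure of HepaRG cells. Dosing used an 8-point half-log series with a 100 uM top concentration in 0.5% DMSO, tested in duplicate; both directions were fitted versus vehicle.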

[10] = read-out: Cytochrome P450 3A7 (Homo sapiens) (UniProt P24462); test: LTEA_HepaRG_CYP3A7: Life Technologies and Expression Analysis (LTEA) Assay for CYP3A7 using HepaRG (AID 2283492)
How it was run: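 qRT-PCR of CYP3A7 in HepaRG lysates after 48 h treatment; concentration-response (8 points, max 100 uM) analysed bidirectionally relative to 0.5% DMSO controls.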

CYP3A5 (gene 1577) = test: LTEA_HepaRG_CYP3A5: Life Technologies and Expression Analysis (LTEA) Assay for CYP3A5 using HepaRG (AID 2283493)
How it was run: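 mRNA induction or loss of CYP3A5 assessed in HepaRG after 48 h dosing, 100 uM top concentration, duplicate wells; TaqMan qRT-PCR with ACTB, GAPDH, POLR2A normalization; 0.5% DMSO as negative control.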

[11] = read-out: Fatty Acid-Binding Protein 1 (FABP1), FABP1 (gene 2168); test: LTEA_HepaRG_FABP1: Life Technologies and Expression Analysis (LTEA) Assay for Fatty Acid-Binding Protein 1 (FABP1) using HepaRG (AID 2283494)
How it was run: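 Differentiated human HepaRG cells exposed 48 h in serum-free induction medium to eight half-log concentrations up to 100 uM (0.5% DMSO), duplicate. FABP1 mRNA by qRT-PCR, normalised to ACTB, GAPDH, POLR2A; bidirectional fitting against DMSO.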

[12] = read-out: Cytochrome P450 4A22 (Homo sapiens) (UniProt Q5TCH4); test: LTEA_HepaRG_CYP4A22: Life Technologies and Expression Analysis (LTEA) Assay for Cytochrome P450 4A22 (CYP4A22) using HepaRG (AID 2283495)
How it was run: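 Concentration-response (8 points, max 100 uM, 0.5% DMSO) in human HepaRG liver cells after 48 h exposure. CYP4A22 mRNA by TaqMan qRT-PCR with housekeeping-gene normalization.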

Measured: AC50

Cytochrome P450 2C19 (Homo sapiens), sequence (P33261 whole entry, looked up): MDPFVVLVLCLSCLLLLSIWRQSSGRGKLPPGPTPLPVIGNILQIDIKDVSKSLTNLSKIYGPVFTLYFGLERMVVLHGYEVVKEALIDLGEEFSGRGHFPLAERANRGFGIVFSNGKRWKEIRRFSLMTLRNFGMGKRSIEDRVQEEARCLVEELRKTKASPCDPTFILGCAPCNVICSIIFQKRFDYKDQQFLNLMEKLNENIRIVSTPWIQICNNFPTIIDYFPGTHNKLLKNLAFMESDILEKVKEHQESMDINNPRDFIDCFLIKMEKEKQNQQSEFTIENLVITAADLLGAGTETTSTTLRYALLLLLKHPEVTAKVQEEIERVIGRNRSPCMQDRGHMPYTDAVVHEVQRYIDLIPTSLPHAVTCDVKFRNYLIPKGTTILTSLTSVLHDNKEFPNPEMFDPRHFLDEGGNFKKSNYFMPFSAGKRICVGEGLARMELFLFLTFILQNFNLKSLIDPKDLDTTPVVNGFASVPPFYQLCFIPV
Cytochrome P450 3A7 (Homo sapiens), sequence (P24462 whole entry, looked up): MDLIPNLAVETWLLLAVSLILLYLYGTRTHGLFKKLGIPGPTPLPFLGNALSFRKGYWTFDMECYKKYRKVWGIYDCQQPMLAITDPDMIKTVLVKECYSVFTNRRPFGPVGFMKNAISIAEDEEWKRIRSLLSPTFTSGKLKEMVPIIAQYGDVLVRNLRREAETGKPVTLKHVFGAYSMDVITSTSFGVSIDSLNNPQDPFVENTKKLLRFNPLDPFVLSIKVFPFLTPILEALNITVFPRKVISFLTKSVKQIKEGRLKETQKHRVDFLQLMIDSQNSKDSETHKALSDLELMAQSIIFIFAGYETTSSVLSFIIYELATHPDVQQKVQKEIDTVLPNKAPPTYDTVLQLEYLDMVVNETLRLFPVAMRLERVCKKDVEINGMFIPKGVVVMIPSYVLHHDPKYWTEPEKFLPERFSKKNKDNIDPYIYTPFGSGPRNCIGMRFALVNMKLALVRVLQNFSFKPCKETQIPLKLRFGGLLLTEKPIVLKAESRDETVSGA

Cc1ccccc1O
active: [4] 24.4 µM
inactive: all other assays above

CC(c1ccc(O)cc1)(c1ccc(O)cc1)c1ccc(O)cc1
active: [1] 3.86 µM | Caspase-3 (Homo sapiens) 87.5 µM | [2] 21.8 µM | [4] 31.3 µM | [5] 29 µM | CYP2C9 (gene 1559) 50 µM | CYP2E1 (gene 1571) 80.5 µM | [8] 81 µM | [9] 38.7 µM | [10] 20.7 µM | CYP3A5 (gene 1577) 37.1 µM | [11] 75.8 µM
inactive: [3] | CYP2C8 (gene 1558) | CYP4A11 (gene 1579) | [6] | [7] | [12]

CC#Cc1cc(C)nc(Nc2ccccc2)n1
active: [2] 7.61 µM | [4] 10.3 µM | [5] 24.9 µM | CYP2C8 (gene 1558) 48 µM | CYP2C9 (gene 1559) 19.8 µM | CYP2E1 (gene 1571) 13.6 µM | CYP4A11 (gene 1579) 1.1 µM | [10] 41.6 µM | CYP3A5 (gene 1577) 15.6 µM | [11] 13.7 µM | [12] 1.05 µM
inactive: [1] | Caspase-3 (Homo sapiens) | [3] | [6] | [7] | [8] | [9]
